Source: ChEMBL document CHEMBL3988442, “University of Dundee, Small-Polar-MMV Screening Library” (2021)
The whole screen tested about 38,000 compounds, of which about 1,200 (3.2%) showed an effect of 50% or more. The median lay at about -58%. This is one part of a sample in which strong results are shown more often than they occur.

System: Plasmodium falciparum
Test: Calibr Malaria Delayed Death Assay SOP
Format: functional, organism-based
Set-up: scale not given: in the data most compounds retested in dose-response had high values
Details: concentration 4.99e-06 (unit not given; other assays of the set use mol/L)

| Structure (SMILES) | Percent Effect |
| --- | --- |
| CCC(c1ccccc1)N1CCN(CCO)CC1 (stereo not given) | -35.6% |
| C1CC(CO[C@@H]2CC[C@H]3[C@H]2OCCN3CC2CCOCC2)CCO1.O=C(O)C(F)(F)F | -39.09% |
| CC(=O)c1ccc(CNC(=O)c2c(C)cc(C)cc2C)nc1C | -62.27% |
| c1ccc(-c2nnc([C@H]3CCN(C4CCOCC4)C3)o2)cc1 | -0.6483% |
| COCCCN(C)C1CCCN(Cc2noc(C3CC3)n2)C1 (stereo not given) | -38.52% |
| COc1cccc(N2C(=O)CC3(CCCNC3)C2=O)c1.Cl (stereo not given) | -161.5% |
| CCc1nccn1-c1cccc(C2CCCN(C3CCCCC3)C2)n1 (stereo not given) | 50.94% |
| CC(C)Oc1ncnc2c1CCN(Cc1ccco1)CC2.O=C(O)C(F)(F)F | 60.03% |
| O=C(C1CC1)N1CCCN(c2ncnc3c2CCNCC3)CC1 | -49.17% |
| Cn1cc(CNCCC(=O)NCc2ccccc2)c(-c2cccnc2)n1 | -26.7% |
| Cc1ccc(CNCCC(O)(c2nccn2C)C(F)(F)F)o1 (stereo not given) | 72.37% |
| CCOc1cccc(CNC(=O)c2cnn(CC)c2C(F)(F)F)c1 | -100.3% |
| CC(C)[C@H](NC(=O)Cn1nc2c(cc1=O)CCCC2)C(=O)O | -82.81% |
| Cc1nc(CN2CCCn3c(nc(Cn4cncn4)cc3=O)C2)cs1.O=C(O)C(F)(F)F | -37.93% |
| Cc1ccc(C)c(-n2ccc3nc(N4CCCC4)ncc3c2=O)c1 | -31.4% |
| CN1CC[C@H]2[C@H](C[C@@H](CN3CCCC3)N2c2nccs2)C1.O=C(O)C(F)(F)F.O=C(O)C(F)(F)F.O=C(O)C(F)(F)F | 72.73% |
| Cc1cc(-c2cc(S(=O)(=O)N3C[C@H](C4CC4)[C@@H](N)C3)c(C)s2)[nH]n1 | 61.47% |
| Cc1nnsc1CN1C[C@H]2CC[C@@H]1CN(Cc1ccccn1)C2 | -7.135% |
| c1cc(-c2cnccn2)cc(-c2ccn(CCN3CCCC3)n2)c1 | 67.88% |
| O=C(c1cccc2c1OCO2)N1CCCC(n2ccnc2)C1 (stereo not given) | -40.58% |
| Cc1cccc2[nH]c(-c3cn(C4CCNCC4)nn3)nc12 | 72.76% |
| Cc1ccc(CNC(=O)C2=NOC3(CCCNC3)C2)cc1 (stereo not given) | -11.58% |
| CCn1ccnc1CNCC1CCN(CC(O)c2ccccc2)CC1 (stereo not given) | -30.37% |

| Structure (SMILES) | Percent Effect |
| --- | --- |
| Cc1nc(Oc2ccccc2F)sc1C(=O)O | -115.2% |
| Cc1ccnn1CCN1CCCC2(CCC(=O)N(C3CCCC3)C2)C1 (stereo not given) | -99.39% |
| Cc1nc(C)n(CC2CCCCN2c2ncnc3ccsc23)n1 (stereo not given) | -49.26% |
| CN1CCN(C[C@@H]2OC[C@H]3CN(Cc4ccsc4)CC[C@H]32)CC1.O=C(O)C(F)(F)F.O=C(O)C(F)(F)F.O=C(O)C(F)(F)F | 7.397% |
| Cc1noc(C)c1C(=O)NCC(c1ccsc1)N(C)C (stereo not given) | -8.165% |
| COc1ccc(OC)c(Sc2ncccc2C(=O)N(C)CCC#N)c1 | -164.4% |
| COCC(O)CN(C)c1ccnc2cc(F)ccc12 (stereo not given) | -53.9% |
| Cn1ccnc1-c1ccc(NCc2cn3c(n2)SCC3)nn1 | -229.6% |
| CC(C)(C(=O)NCCCC(N)=O)c1cccc(Br)c1 | -41.82% |
| O=S(=O)(NCC1(c2cccs2)CCOCC1)c1ccc2c(c1)OCCO2 | -63.38% |
| O=C(NCCc1cccs1)NC1CCN(c2ncccn2)CC1 | -296.1% |
| CCn1nc(C)c2ccn(CC(=O)NC(C)C)c(=O)c21 | -79.05% |
| CC(NC(=O)N1CCN(c2cccs2)CC1)c1ccc(C#N)cc1 (stereo not given) | 61% |
| O=C1CC(c2ccncc2)c2c(c(C(=O)O)cn2-c2ccccc2)N1 (stereo not given) | -138.8% |
| Cc1nsc(N2CCCN(c3nc(C4CC4)ns3)CC2)n1 | -111.5% |
| O=c1ccc(-c2cccs2)nn1CN1CCc2ccccc2C1 | -135% |
| CCC(OC)C(=O)NCc1cc2n(n1)CCCN(C1CCCCC1)C2 (stereo not given) | -16.19% |
| O=C(N1CCN(CCO)CC1)C1(O)Cc2ccccc2C1 | -7.059% |
| CCC1(CC)CC(=O)N(CC(O)c2cccc(F)c2)C1=O (stereo not given) | -47.43% |
| Cc1cc(CN2CCN(c3ccnc(-c4ccccc4)n3)CC2)no1 | -117.2% |
| CN(C)C(=O)N1CCC2(CC(=O)N(c3cccc(C#N)c3)C2)C1 (stereo not given) | -56.91% |
| CC(C)Cc1ncc2c(n1)CN(c1cc(NC3CC3)nc(N)n1)C2 | -26.11% |
| CC(NC(=O)CSCC#N)c1ccccc1 (stereo not given) | -131% |

| Structure (SMILES) | Percent Effect |
| --- | --- |
| Cc1cccc(OC2CCN(C(=O)c3ccc4ncsc4c3)CC2)n1 | -115.6% |
| CCNc1ncc(CN(CCN(C)C)Cc2ccc(C)s2)cn1 | 37.82% |
| CN(C)C(=O)CO[C@H]1CN(Cc2ccc3c(c2)OCO3)[C@@H]2COC[C@H]12.O=C(O)C(F)(F)F | -65.25% |
| CCN(CC)C(=O)c1nnsc1-c1ccc(C)cc1 | -12.06% |
| COc1cc(CNC(C)Cn2cccn2)cc(Cl)c1OC.Cl (stereo not given) | -39.22% |
| Nc1cc(-c2cc(O)cc(C(=O)O)c2)c2cc[nH]c2n1 | -8.693% |
| O=C(O)C(F)(F)F.O=C(c1ccncc1)N1CCC2(CCCN(c3ncc(F)cn3)C2)C1 (stereo not given) | -90.51% |
| O=C1CC(c2ccc3c(c2)OCO3)c2cnn(C3CCCC3)c2N1 (stereo not given) | -69.51% |
| CC(C)Nc1ncnc2c1CCN(Cc1nccn1C)CC2.O=C(O)C(F)(F)F.O=C(O)C(F)(F)F | -41.64% |
| Cc1cccc(C(C(=O)N2CC(Oc3ccccc3F)C2)N(C)C)c1 (stereo not given) | -1.988% |
| Cc1cc(C)c2nc(CN3CCCC(c4cc[nH]n4)C3)cc(O)c2c1 (stereo not given) | 52.56% |
| O=C(CN1C=Nc2ccccc2S1(=O)=O)NCc1ccccc1F | -61.62% |
| O=C(CN1C[C@H]2CC[C@@H]1CN(Cc1ccccn1)C2)Nc1ccccc1 | 82.97% |
| Cc1oncc1C(=O)NCC1(O)CCc2ccccc2C1 (stereo not given) | -85.49% |
| CC1=NOC(C(=O)N(C)CCCn2nc(C)cc2C)C1 (stereo not given) | -92.45% |
| Cc1c(C(C)NC2CCOCC2)cnn1-c1ccc(F)cc1F (stereo not given) | -4.766% |
| COc1cc(C2CC(=O)Nc3c2nc2n3CCCC2)ccc1O (stereo not given) | -30.17% |
| Cn1ccc2c(ccn2CC(=O)Nc2ccc(Br)cc2)c1=O | -82.23% |
| COc1cccc(Cn2cc(N3C(=O)[C@H]4CCCC[C@H]4C3=O)cn2)c1 | -60.69% |
| CCC(C)N(Cc1ccc(C)cc1)Cc1c[nH]c(C)n1 (stereo not given) | 77.78% |
| Nc1nc2c(c(N3CCC(CN4CCCC4=O)CC3)n1)CCNCC2 | -195.3% |
| C1CCC(c2nc3c(c(N4CCN5CCCC5C4)n2)CCNCC3)C1 (stereo not given) | 77.28% |
| CS(=O)(=O)CCCNC(=O)Nc1sc2ccccc2c1Cl | -18.18% |

| Structure (SMILES) | Percent Effect |
| --- | --- |
| Cc1ccc2cccc(S(=O)(=O)N(C)C3CCCN(C)C3)c2n1 (stereo not given) | 32.17% |
| CS(=O)(=O)NC[C@H]1Cn2c(-c3ccc(F)cc3)cnc2CO1 | -35.88% |
| COc1ccccc1C(=O)NC(c1ccccn1)[C@H]1CC[C@H](CN)CC1 (stereo not given in full) | -2.636% |
| NC(=O)CN1CC2(CCC1=O)CCN(C(=O)c1ccccc1F)CC2 | -172.5% |
| Cc1cc(CN2C[C@@H]3COC[C@@H](C(=O)N4CCCCO4)[C@@H]3C2)no1.O=C(O)C(F)(F)F | -37.6% |
| Cc1ccc(CN2CCN(c3nc4c(s3)c(C)nn4C)C(C)C2=O)cc1 (stereo not given) | 68.91% |
| Cc1nc(CN2CCCC(NCCOc3ccccc3)C2)no1 (stereo not given) | -60.44% |
| CNC(=O)C1CCN(c2nc3nc[nH]c(=O)c3s2)CC1 | -123.8% |
| CN(C(=O)CN1CCCC1Cc1ccccc1)c1ccccc1 (stereo not given) | 20.57% |
| CC1CCCN(C(=O)Nc2ccc(F)c(C(N)=O)c2)C1 (stereo not given) | -56.74% |
| CCc1ccccc1OCCN(C)C(=O)CCN1CCCCO1 | 2.137% |
| CCOc1cccc(C(=O)N(CCC#N)Cc2ccccn2)c1 | -89.54% |
| O=C(O)CN1CCC(c2ccccc2)C1 (stereo not given) | -52.87% |
| Cc1cnn(C2CN(CCOc3ccccc3C#N)C2)c1 | -94.34% |
| CCn1cc(CN2CCCN(C3Cc4ccccc4C3)CC2)c(C)n1 | -9.026% |
| COC1CCCN(C2CCN(c3cccc(-c4csc(C)n4)c3)CC2)C1 (stereo not given) | -26.41% |
| c1cnc(N2CCC3(COCc4cnc(N5CCOCC5)nc43)C2)nc1 (stereo not given) | -59.23% |
| Cc1cc(CN2CCN(Cc3ccc(C#N)cc3F)CC2)no1 | -21.87% |
| Cc1cc(C)c(N(CC(O)CNCc2ccco2)S(C)(=O)=O)c(C)c1.O=C(O)c1ccccc1 (stereo not given) | 59.67% |
| COCCn1ccnc1CN1CCc2[nH]cnc2C1c1ccccn1 (stereo not given) | -16.31% |
| CCc1cnc(N)nc1NCCn1cc(Cl)cn1 | 54.15% |
